# Tests used:
# Experiment in all cases: cross-link between two proteins; cross-linking mass spectrometry
# [1] = target: Cytochrome b-c1 complex subunit 2, mitochondrial (UniProt Q9DB77)
# [2] = target: NADH dehydrogenase [ubiquinone] 1 alpha subcomplex subunit 9, mitochondrial (UniProt Q9DC69)
# [3] = target: MICOS complex subunit Mic26 (UniProt Q9DCZ4)
# [4] = target: Cytochrome b-c1 complex subunit 8 (UniProt Q9CQ69)
# [5] = target: NADH dehydrogenase [ubiquinone] 1 beta subcomplex subunit 10 (UniProt Q9DCS9)
# [6] = target: NADH-ubiquinone oxidoreductase 75 kDa subunit, mitochondrial (UniProt Q91VD9)
# [7] = target: Double-stranded RNA-binding protein Staufen homolog 1 (UniProt Q9Z108)
# [8] = target: ATP synthase peripheral stalk subunit F6, mitochondrial (UniProt P97450)
# [9] = target: ATP synthase peripheral stalk subunit d, mitochondrial (UniProt Q9DCX2)
# [10] = target: Cytochrome b-c1 complex subunit 1, mitochondrial (UniProt Q9CZ13)
# [11] = target: Cytochrome b-c1 complex subunit Rieske, mitochondrial (UniProt Q9CR68)
# [12] = target: Cytochrome c1, heme protein, mitochondrial (UniProt Q9D0M3)
# [13] = target: Methylmalonic aciduria type A homolog, mitochondrial (UniProt Q8C7H1)
# [14] = target: MICOS complex subunit Mic19 (UniProt Q9CRB9)
# [15] = target: MICOS complex subunit Mic60 (UniProt Q8CAQ8)
# [16] = target: Heat shock protein 75 kDa, mitochondrial (UniProt Q9CQN1)
# [17] = target: Apoptosis-inducing factor 1, mitochondrial (UniProt Q9Z0X1)
# [18] = target: Isocitrate dehydrogenase [NAD] subunit alpha, mitochondrial (UniProt Q9D6R2)
# [19] = target: Succinate dehydrogenase [ubiquinone] iron-sulfur subunit, mitochondrial (UniProt Q9CQA3)
# [20] = target: Dihydrolipoyllysine-residue succinyltransferase component of 2-oxoglutarate dehydrogenase complex, mitochondrial (UniProt Q9D2G2)
# [21] = target: Cytochrome b-c1 complex subunit 7 (UniProt Q9D855)
# Protein FAM162A = Protein FAM162A (UniProt Q9D6U8)
# [22] = target: Mitochondrial import inner membrane translocase subunit Tim9 (UniProt Q9WV98)
# [23] = target: Cytochrome c oxidase subunit 6C (UniProt Q9CPQ1)
# [24] = target: Mitochondrial import inner membrane translocase subunit TIM14 (UniProt Q9CQV7)
# ADP/ATP translocase 1 = ADP/ATP translocase 1 (UniProt P48962)
# [25] = target: Cytochrome b-c1 complex subunit 6, mitochondrial (UniProt P99028)
# [26] = target: Cytochrome c oxidase subunit 7B, mitochondrial (UniProt P56393)
# [27] = target: Cytochrome c oxidase subunit FA4 (UniProt Q62425)
# [28] = target: FAST kinase domain-containing protein 2, mitochondrial (UniProt Q922E6)
# [29] = target: Methylglutaconyl-CoA hydratase, mitochondrial (UniProt Q9JLZ3)
# [30] = target: NADH dehydrogenase [ubiquinone] flavoprotein 1, mitochondrial (UniProt Q91YT0)
# [31] = target: Cytochrome b-c1 complex subunit 9 (UniProt Q8R1I1)
# [32] = target: DnaJ homolog subfamily C member 11 (UniProt Q5U458)
# [33] = target: Mitochondrial fission regulator 1-like (UniProt Q9CWE0)
# [34] = target: 2-oxoglutarate dehydrogenase complex component E1 (UniProt Q60597)
# [35] = target: NADH dehydrogenase [ubiquinone] 1 beta subcomplex subunit 8, mitochondrial (UniProt Q9D6J5)
# [36] = target: ATP synthase F(0) complex subunit g, mitochondrial (UniProt Q9CPQ8)
# [37] = target: ATP synthase peripheral stalk subunit OSCP, mitochondrial (UniProt Q9DB20)
# [38] = target: Dynamin-like GTPase OPA1, mitochondrial (UniProt P58281)
# [39] = target: NADH dehydrogenase [ubiquinone] 1 alpha subcomplex subunit 13 (UniProt Q9ERS2)
# Chain of NADH dehydrogenase [ubiquinone] 1 alpha subcomplex subunit 13 (Q9ERS2 whole entry, one chain of several): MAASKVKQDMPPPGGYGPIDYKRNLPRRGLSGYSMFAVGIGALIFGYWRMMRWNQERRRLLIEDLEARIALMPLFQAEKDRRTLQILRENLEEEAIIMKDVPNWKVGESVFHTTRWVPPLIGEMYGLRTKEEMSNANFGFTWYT
# Chain of Cytochrome c oxidase subunit 6C (Q9CPQ1 whole entry): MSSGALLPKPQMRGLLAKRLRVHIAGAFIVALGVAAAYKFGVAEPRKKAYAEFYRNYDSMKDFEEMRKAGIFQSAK
# Chain of Cytochrome b-c1 complex subunit 1, mitochondrial (Q9CZ13 whole entry, one chain of several): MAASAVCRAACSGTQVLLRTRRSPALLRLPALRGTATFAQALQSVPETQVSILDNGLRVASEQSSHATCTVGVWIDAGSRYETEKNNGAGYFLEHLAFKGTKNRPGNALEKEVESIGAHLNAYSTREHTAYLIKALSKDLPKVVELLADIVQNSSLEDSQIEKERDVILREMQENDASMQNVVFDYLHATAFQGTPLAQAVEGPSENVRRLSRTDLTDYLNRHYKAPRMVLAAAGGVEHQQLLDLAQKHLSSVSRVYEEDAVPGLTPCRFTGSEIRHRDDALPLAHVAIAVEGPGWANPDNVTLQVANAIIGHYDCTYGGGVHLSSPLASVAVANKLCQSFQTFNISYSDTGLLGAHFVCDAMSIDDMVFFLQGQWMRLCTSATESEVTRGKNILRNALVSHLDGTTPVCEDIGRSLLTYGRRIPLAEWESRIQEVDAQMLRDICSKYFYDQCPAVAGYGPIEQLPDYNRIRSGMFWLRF
# Chain of NADH dehydrogenase [ubiquinone] 1 beta subcomplex subunit 10 (Q9DCS9 whole entry, one chain of several): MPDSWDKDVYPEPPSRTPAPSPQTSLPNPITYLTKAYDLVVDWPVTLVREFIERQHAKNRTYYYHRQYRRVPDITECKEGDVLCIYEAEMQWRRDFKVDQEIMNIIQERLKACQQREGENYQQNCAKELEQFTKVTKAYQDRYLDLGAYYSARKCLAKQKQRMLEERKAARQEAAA
# Chain of ATP synthase peripheral stalk subunit d, mitochondrial (Q9DCX2 whole entry): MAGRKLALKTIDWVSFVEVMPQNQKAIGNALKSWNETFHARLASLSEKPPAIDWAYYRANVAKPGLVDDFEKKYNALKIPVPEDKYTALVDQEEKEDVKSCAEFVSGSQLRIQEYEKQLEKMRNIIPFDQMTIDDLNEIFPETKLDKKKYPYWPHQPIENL
# Chain of Dihydrolipoyllysine-residue succinyltransferase component of 2-oxoglutarate dehydrogenase complex, mitochondrial (Q9D2G2 whole entry, one chain of several): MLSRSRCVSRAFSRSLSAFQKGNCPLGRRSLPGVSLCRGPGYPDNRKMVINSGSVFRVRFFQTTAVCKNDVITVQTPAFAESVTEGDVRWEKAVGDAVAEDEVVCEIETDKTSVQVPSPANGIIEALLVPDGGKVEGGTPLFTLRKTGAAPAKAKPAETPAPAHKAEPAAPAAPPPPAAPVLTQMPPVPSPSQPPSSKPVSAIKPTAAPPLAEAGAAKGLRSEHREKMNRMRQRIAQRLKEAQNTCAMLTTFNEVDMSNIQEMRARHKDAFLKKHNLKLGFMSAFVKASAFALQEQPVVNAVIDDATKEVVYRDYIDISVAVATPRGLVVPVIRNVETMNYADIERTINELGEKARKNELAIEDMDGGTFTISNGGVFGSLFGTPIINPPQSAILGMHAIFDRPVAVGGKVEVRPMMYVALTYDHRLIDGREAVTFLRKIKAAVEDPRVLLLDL
# Chain of Cytochrome c oxidase subunit FA4 (Q62425 whole entry, the tested form may be a part): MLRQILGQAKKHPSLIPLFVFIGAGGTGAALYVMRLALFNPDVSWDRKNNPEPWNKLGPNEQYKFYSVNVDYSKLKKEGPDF
# Chain of Cytochrome b-c1 complex subunit 6, mitochondrial (P99028 whole entry, one chain of several): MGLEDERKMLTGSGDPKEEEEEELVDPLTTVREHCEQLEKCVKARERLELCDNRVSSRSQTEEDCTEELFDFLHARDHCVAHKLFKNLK
# Chain of Protein FAM162A (Q9D6U8 whole entry): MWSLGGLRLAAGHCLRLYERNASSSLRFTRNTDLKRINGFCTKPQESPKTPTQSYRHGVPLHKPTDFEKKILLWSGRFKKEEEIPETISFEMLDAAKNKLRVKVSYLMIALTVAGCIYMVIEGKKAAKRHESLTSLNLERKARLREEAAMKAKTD
# Chain of Cytochrome c oxidase subunit 7B, mitochondrial (P56393 whole entry): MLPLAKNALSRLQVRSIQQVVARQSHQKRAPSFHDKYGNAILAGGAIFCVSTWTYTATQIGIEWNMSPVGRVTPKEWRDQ
# Chain of Succinate dehydrogenase [ubiquinone] iron-sulfur subunit, mitochondrial (Q9CQA3 whole entry): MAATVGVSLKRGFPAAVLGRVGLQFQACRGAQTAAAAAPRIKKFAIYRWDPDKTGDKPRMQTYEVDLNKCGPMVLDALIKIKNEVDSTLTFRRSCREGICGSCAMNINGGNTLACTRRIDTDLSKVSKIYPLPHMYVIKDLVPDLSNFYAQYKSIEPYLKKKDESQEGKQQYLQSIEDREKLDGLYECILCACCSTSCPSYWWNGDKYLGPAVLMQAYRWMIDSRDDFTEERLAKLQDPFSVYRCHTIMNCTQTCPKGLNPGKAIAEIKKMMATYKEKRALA
# Chain of Mitochondrial fission regulator 1-like (Q9CWE0 whole entry): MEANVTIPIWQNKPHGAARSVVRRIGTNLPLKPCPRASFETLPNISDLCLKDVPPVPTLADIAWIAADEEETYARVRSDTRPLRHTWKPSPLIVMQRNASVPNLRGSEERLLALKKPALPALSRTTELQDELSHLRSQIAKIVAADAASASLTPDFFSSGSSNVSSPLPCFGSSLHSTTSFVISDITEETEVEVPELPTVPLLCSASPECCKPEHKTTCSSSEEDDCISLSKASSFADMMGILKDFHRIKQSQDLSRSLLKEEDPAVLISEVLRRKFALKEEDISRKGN
# Chain of NADH-ubiquinone oxidoreductase 75 kDa subunit, mitochondrial (Q91VD9 whole entry): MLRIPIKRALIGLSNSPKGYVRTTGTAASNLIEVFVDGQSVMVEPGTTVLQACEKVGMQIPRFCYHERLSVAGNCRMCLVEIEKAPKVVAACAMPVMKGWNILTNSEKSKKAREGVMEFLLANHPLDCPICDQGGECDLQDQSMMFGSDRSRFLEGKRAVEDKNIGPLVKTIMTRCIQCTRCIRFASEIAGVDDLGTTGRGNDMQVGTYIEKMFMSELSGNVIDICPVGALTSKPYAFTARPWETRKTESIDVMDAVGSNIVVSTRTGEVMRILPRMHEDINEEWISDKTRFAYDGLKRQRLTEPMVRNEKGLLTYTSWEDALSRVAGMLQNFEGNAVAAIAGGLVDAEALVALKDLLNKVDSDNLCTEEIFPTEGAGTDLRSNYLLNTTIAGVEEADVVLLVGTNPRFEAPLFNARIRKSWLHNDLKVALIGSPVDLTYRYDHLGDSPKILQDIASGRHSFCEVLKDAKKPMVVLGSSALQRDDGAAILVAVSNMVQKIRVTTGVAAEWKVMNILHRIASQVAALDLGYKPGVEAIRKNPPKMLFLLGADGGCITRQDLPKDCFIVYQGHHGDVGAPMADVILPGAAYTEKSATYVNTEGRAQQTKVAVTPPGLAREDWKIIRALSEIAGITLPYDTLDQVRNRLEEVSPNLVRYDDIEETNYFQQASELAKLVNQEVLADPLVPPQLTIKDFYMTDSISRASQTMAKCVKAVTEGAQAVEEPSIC
# Chain of Cytochrome b, P00158 (P00158 whole entry): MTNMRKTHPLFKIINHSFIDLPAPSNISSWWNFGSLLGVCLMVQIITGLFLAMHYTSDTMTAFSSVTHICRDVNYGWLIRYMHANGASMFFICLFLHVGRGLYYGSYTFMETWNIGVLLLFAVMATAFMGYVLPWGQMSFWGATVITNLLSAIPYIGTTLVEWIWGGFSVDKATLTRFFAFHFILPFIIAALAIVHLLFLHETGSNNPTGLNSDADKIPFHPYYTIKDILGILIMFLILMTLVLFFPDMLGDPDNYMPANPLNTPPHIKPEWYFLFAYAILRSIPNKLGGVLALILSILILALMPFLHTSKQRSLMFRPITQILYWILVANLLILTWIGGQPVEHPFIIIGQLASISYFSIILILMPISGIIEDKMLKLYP
# Chain of Cytochrome c1, heme protein, mitochondrial (Q9D0M3 whole entry): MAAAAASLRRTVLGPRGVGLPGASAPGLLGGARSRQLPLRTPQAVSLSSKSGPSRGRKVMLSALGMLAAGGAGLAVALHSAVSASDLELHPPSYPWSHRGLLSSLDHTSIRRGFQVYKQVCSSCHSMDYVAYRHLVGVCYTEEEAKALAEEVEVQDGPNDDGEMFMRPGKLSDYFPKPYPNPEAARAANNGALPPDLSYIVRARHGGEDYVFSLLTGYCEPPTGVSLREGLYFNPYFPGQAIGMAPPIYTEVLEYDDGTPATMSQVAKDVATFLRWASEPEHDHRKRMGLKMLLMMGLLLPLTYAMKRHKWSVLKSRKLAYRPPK
# Chain of Succinate dehydrogenase [ubiquinone] flavoprotein subunit, mitochondrial, Q8K2B3 (Q8K2B3 whole entry): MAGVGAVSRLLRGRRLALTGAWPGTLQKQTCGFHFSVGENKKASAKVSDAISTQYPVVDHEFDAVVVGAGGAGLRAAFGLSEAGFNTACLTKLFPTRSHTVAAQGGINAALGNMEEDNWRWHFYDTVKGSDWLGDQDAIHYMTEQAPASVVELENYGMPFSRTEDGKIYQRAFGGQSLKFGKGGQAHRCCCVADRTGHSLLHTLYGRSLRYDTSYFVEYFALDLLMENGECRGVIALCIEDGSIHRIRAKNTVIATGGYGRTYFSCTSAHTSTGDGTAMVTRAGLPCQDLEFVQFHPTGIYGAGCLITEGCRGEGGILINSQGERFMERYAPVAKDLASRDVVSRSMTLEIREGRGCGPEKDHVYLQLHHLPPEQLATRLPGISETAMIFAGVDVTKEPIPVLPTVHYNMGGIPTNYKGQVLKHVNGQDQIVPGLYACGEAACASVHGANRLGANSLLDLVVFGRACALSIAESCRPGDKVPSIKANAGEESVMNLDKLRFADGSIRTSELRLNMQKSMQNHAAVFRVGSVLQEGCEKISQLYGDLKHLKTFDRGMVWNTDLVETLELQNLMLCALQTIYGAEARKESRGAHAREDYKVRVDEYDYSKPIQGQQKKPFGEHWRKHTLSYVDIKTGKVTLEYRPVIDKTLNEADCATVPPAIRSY
# Chain of Cytochrome b-c1 complex subunit 7 (Q9D855 whole entry, one chain of several): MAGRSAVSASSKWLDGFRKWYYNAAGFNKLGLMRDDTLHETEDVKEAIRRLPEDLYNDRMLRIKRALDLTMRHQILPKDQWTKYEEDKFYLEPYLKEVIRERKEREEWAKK
# Chain of Cytochrome b-c1 complex subunit 8 (Q9CQ69 whole entry, one chain of several): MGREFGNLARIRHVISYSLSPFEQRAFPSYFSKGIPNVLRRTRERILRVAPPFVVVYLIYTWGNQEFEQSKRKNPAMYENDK
substance,measurement,setting,value
"Cytochrome c1, heme protein, mitochondrial, Q9D0M3",listed as a hit,[1],yes
"StAR-related lipid transfer protein 7, mitochondrial, Q8R1R3",listed as a hit,[2],yes
"MICOS complex subunit Mic60, Q8CAQ8",listed as a hit,[3],yes
"Cytochrome b-c1 complex subunit 6, mitochondrial, P99028",listed as a hit,[4],yes
same,listed as a hit,[5],yes
"NADH dehydrogenase [ubiquinone] iron-sulfur protein 6, mitochondrial, P52503",listed as a hit,[6],yes
"Acetyl-CoA acetyltransferase, mitochondrial, Q8QZT1",listed as a hit,[7],yes
"Malate dehydrogenase, mitochondrial, P08249",listed as a hit,[8],yes
same,listed as a hit,[9],yes
same,listed as a hit,[10],yes
"Cytochrome b-c1 complex subunit 8, Q9CQ69",listed as a hit,[11],yes
same,listed as a hit,[12],yes
"Methylmalonyl-CoA mutase, mitochondrial, P16332",listed as a hit,[13],yes
"NADH dehydrogenase [ubiquinone] 1 beta subcomplex subunit 4, Q9CQC7",listed as a hit,[5],yes
"MICOS complex subunit Mic27, Q78IK4",listed as a hit,[14],yes
same,listed as a hit,[15],yes
"Stress-70 protein, mitochondrial, P38647",listed as a hit,[16],yes
"Cytochrome c oxidase subunit FA4, Q62425",listed as a hit,[17],yes
"Aspartate aminotransferase, mitochondrial, P05202",listed as a hit,[10],yes
same,listed as a hit,[18],yes
"ATP synthase F(0) complex subunit g, mitochondrial, Q9CPQ8",listed as a hit,[19],yes
"Trifunctional enzyme subunit alpha, mitochondrial, Q8BMS1",listed as a hit,[9],yes
"Alpha-ketoglutarate dehydrogenase component 4, Q9CQX8",listed as a hit,[20],yes
"ATP synthase F(0) complex subunit 8, P03930",listed as a hit,[9],yes
"Cytochrome b, P00158",listed as a hit,[21],yes
"Cytochrome c oxidase subunit 6C, Q9CPQ1",listed as a hit,Protein FAM162A,yes
"Mitochondrial import inner membrane translocase subunit Tim10, P62073",listed as a hit,[22],yes
"2-oxoglutarate dehydrogenase complex component E1, Q60597",listed as a hit,[20],yes
"Cytochrome c, somatic, P62897",listed as a hit,[23],yes
"Mitochondrial import inner membrane translocase subunit TIM16, Q9CQV1",listed as a hit,[24],yes
"Cytochrome c oxidase subunit 4 isoform 1, mitochondrial, P19783",listed as a hit,ADP/ATP translocase 1,yes
same,listed as a hit,[25],yes
same,listed as a hit,[23],yes
same,listed as a hit,[26],yes
same,listed as a hit,[27],yes
same,listed as a hit,[28],yes
same,listed as a hit,[29],yes
same,listed as a hit,[30],yes
"Cytochrome c oxidase subunit 7B, mitochondrial, P56393",listed as a hit,[31],yes
same,listed as a hit,[27],yes
"Metaxin-2, O88441",listed as a hit,[32],yes
"NADH dehydrogenase [ubiquinone] 1 beta subcomplex subunit 8, mitochondrial, Q9D6J5",listed as a hit,[5],yes
"Mitochondrial Rho GTPase 1, Q8BG51",listed as a hit,[33],yes
"Dihydrolipoyl dehydrogenase, mitochondrial, O08749",listed as a hit,[34],yes
"NADH dehydrogenase [ubiquinone] 1 beta subcomplex subunit 11, mitochondrial, O09111",listed as a hit,[35],yes
"ADP/ATP translocase 1, P48962",listed as a hit,[36],yes
same,listed as a hit,[37],yes
same,listed as a hit,[25],yes
same,listed as a hit,[23],yes
same,listed as a hit,[26],yes
same,listed as a hit,[38],yes
same,listed as a hit,Protein FAM162A,yes
"NADH dehydrogenase [ubiquinone] 1 alpha subcomplex subunit 8, Q9DCJ5",listed as a hit,[39],yes
"Succinate dehydrogenase [ubiquinone] flavoprotein subunit, mitochondrial, Q8K2B3",listed as a hit,[10],yes

# From paper PMC5795388
